The values that follow come from PubChem BioAssay (EPA / NIEHS).

Structures are written as SMILES. Results filed as inconclusive are left out. Active and inactive are the calls of the source. Rule for the calls: active = hit-call score of the fitted dose curve at least 0.9, where 1 is the maximum; inconclusive = response in the unintended direction; inactive = score below 0.9.

Experiment [1] can be described thus: Tanguay_ZF_120hpf_JAW_legacy: (Legacy) Oregon State University Tanguay Lab 120 Hour Post-fertilization zebrafish Assay for Jaw Malformation (AID 2283638). Put shortly:
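Binary jaw-malformation call at 120 hpf by brightfield microscopy. Embryos (Tropical 5D strain, chorion removed at 4 hpf) were dosed statically at 6 hpf, one per well, at 28C with 0.64% DMSO. Embryos that died were not scored.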

Experiment [2] is described as follows: Tanguay_ZF_120hpf_PE_legacy: (Legacy) Oregon State University Tanguay Lab 120 Hour Post-fertilization zebrafish Assay for Pericardial Edema (AID 2283640).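 For AC50: potency for increased incidence of pericardial edema versus DMSO baseline.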 Put shortly: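 Scoring was binary, by brightfield microscopy at 120 hpf, and skipped where mortality occurred. Wild-type embryos were kept under sealed, foil-covered static exposure at 28C in 0.64% (vol/vol) DMSO.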

The nature of experiment [3]: Tanguay_ZF_120hpf_SOMI_legacy: (Legacy) Oregon State University Tanguay Lab 120 Hour Post-fertilization zebrafish Assay for Somite Malformation (AID 2283647). Put shortly: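 Binary somite-defect scoring at 120 hpf, omitted for embryos that died, in wild-type (Tropical 5D) zebrafish with chorion removed by pronase at 4 hpf; static exposure began 6 hpf, single embryos per well, 28C, 0.64% DMSO; fitted positive versus DMSO.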

Experiment [4] is described as follows: Tanguay_ZF_120hpf_PFIN_legacy: (Legacy) Oregon State University Tanguay Lab 120 Hour Post-fertilization zebrafish Assay for Pectoral Fin Malformation (AID 2283648).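 Note: each larva judged yes or no for fin defect by brightfield with dead larvae skipped.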 The procedure, abridged: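 Dechorionated Tropical 5D wild-type zebrafish embryos, one per well, statically exposed from 6 to 120 hpf at 28C with 0.64% DMSO final. Pectoral fin malformation scored present/absent by brightfield at 120 hpf; not scored in dead embryos.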

The nature of experiment [5]: Tanguay_ZF_120hpf_CFIN_legacy: (Legacy) Oregon State University Tanguay Lab 120 Hour Post-fertilization zebrafish Assay for Caudal Fin Malformation (AID 2283649). The procedure, abridged: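 Binary brightfield scoring of caudal fin defects at 120 hpf after static, light-shielded exposure at 28C from 6 hpf. Tropical 5D embryos, chorion removed with pronase at 4 hpf, final DMSO 0.64%.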

Experiment [6] in a line: Tanguay_ZF_120hpf_PIG_legacy: (Legacy) Oregon State University Tanguay Lab 120 Hour Post-fertilization zebrafish Assay for Pigmentation Malformation (AID 2283650). Put shortly: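 Dechorionated Tropical 5D wild-type embryos, one per well from 6 hpf, statically exposed at 28C in the dark until 120 hpf, 0.64% DMSO final. Pigmentation scored present/absent by brightfield microscopy; dead embryos not scored; fitted versus DMSO.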

Experiment [7] in a line: Tanguay_ZF_120hpf_SWIM_legacy: (Legacy) Oregon State University Tanguay Lab 120 Hour Post-fertilization zebrafish Assay for Swim Bladder Malformation (AID 2283654).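 Note: swim bladder malformation in each larva scored yes or no under brightfield.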 Put shortly: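 Dechorionated wild-type Tropical 5D zebrafish embryos, one per well from 6 hpf, were statically exposed at 28C until 120 hpf in 0.64% DMSO. Swim bladder malformation scored as present/absent by brightfield microscopy; not scored in dead larvae.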

Experiment [8] can be described thus: Tanguay_ZF_120hpf_TRUN_legacy: (Legacy) Oregon State University Tanguay Lab 120 Hour Post-fertilization zebrafish Assay for Truncated Body (AID 2283655). Put shortly: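 Binary presence/absence of truncated body is recorded at 120 hpf by brightfield, with non-mortality endpoints skipped after death. Exposure is static from 6 hpf in sealed dark plates at 28C, using dechorionated wild-type zebrafish, 0.64% DMSO.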

Experiment [9] in a line: Tanguay_ZF_120hpf_NC_legacy: (Legacy) Oregon State University Tanguay Lab 120 Hour Post-fertilization zebrafish Assay for Notochord and Tail Malformation (AID 2283656). The procedure, abridged:
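Dechorionated 5D zebrafish, 1/well from 6 hpf; static exposure to 120 hpf, 28C, sealed, dark; final DMSO 0.64% v/v. NC scored binary (present/absent); dead embryos not scored. Fit vs DMSO baseline, gain direction.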

Experiment [10] deals with Thyroperoxidase (TPO), gene 54314. In words: CCTE_Simmons_AUR_rTPO: CCTE's Amplex UltraRed Assay for Thyroperoxidase (TPO) Inhibition, Simmons Lab (AID 2283662).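 Note: potency for loss of signal meaning inhibition of peroxidase activity.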 The procedure, abridged:
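Endpoint is decreased Amplex UltraRed fluorescence after a 30-min, 37C reaction of rat thyroid microsomes with 300 uM H2O2. Eight test concentrations (5 nM–87.5 uM final) in 0.5% DMSO, three biological replicates each.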

Experiment [11] can be described thus: CCTE_Simmons_CellTiterGLO_HEK293T: Viability Assessment in CCTE's Assays for Thyroperoxidase (TPO) Inhibition, Simmons Lab (AID 2283665).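 For AC50: cells exposed to compound for 24 h before readout; actives reduce ATP signal below DMSO vehicle meaning cytotoxicity.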 The procedure, abridged: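 Cytotoxicity counter-screen: human HEK293T cells in low-serum (1% FBS) medium receive test chemical, 5 nM to 87.5 uM final, for 24 h; ATP is quantified by luciferase luminescence.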
For orientation: In ATP-based viability assays light output follows the ATP content of the culture.

Experiment [12] in a line: Tanguay_ZF_120hpf_TR_legacy: (Legacy) Oregon State University Tanguay Lab 120 Hour Post-fertilization zebrafish Assay for Touch Response (AID 2283667). The procedure, abridged: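 Tropical 5D wild-type zebrafish embryos statically exposed to 120 hpf at 28°C, sealed and dark-covered, 0.64% DMSO final; touch response scored as present/absent by brightfield microscopy at 120 hpf. Trimethyltin chloride 5 uM positive control; dead embryos not scored.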

A short description of experiment [13]: Tanguay_ZF_120hpf_CIRC_legacy: (Legacy) Oregon State University Tanguay Lab 120 Hour Post-fertilization zebrafish Assay for Circulatory Malformation (AID 2283651). Put shortly: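 Using wild-type Tropical 5D zebrafish, we exposed dechorionated embryos from 6 to 120 hpf in embryo medium with 0.64% DMSO. Circulatory defects were scored as present or absent; 5uM trimethyltin chloride served as positive control.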

Experiment [14] can be described thus: Tanguay_ZF_120hpf_BRAI_legacy: (Legacy) Oregon State University Tanguay Lab 120 Hour Post-fertilization zebrafish Assay for Brain Malformation (AID 2283641). The procedure, abridged: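 Binary brightfield scoring of brain malformation at 120 hpf in Tropical 5D larvae held under static exposure at 28C (0.64% v/v DMSO), non-mortality endpoints skipped if dead. Positive control: 5uM trimethyltin chloride; fit versus DMSO.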

The nature of experiment [15]: Tanguay_ZF_120hpf_OTIC_legacy: (Legacy) Oregon State University Tanguay Lab 120 Hour Post-fertilization zebrafish Assay for Otic Vesicle Malformation (AID 2283639). Put shortly:
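Otic vesicle malformation is read as a yes/no morphology call at 120 hpf. Exposure is static at 28C with 0.64% (vol/vol) DMSO; embryos that die are excluded from non-mortality endpoints.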

In the case of `Cc1c(C(=O)O)c(O)cc2c1C(=O)c1c(O)c([C@@H]3O[C@H](CO)[C@@H](O)[C@H](O)[C@H]3O)c(O)c(O)c1C2=O`, the molecule was called inactive in experiment [1], in experiment [2], in [3], in experiment [4], in [5] and in experiment [6]. Besides, the molecule was called inactive in experiment [7], in experiment [8], in experiment [9] and in experiment [12]. The AC50 in experiment [10] is 2.65 µM (active); in [11], 12.6 µM (active).
With `NCC1(Cc2noc(=O)[nH]2)CCCCC1`, the result in experiment [1], in [2], in experiment [4], in experiment [5], in [6] and in experiment [13] was inactive. Moreover, the molecule was classed as inactive in experiment [7], in experiment [8], in experiment [9] and in experiment [12].
`Cc1ccc(N(C)C)cc1`: the molecule was classed as inactive in experiment [1], in experiment [4], in experiment [6], in experiment [13], in [7] and in experiment [8]. For the same molecule, the outcome in [9] and in [11] was inactive. The AC50 in experiment [10] is 11.3 µM (active).
As for `Cc1ccc(C(C)C)c(O)c1`, the call in experiment [2], in [4], in experiment [5], in experiment [6], in experiment [13] and in [8] was inactive. Further, the call in experiment [9] and in experiment [12] was inactive.
As to `Nc1ccc2c(c1)C(=O)c1ccccc1C2=O`, the result in experiment [1], in experiment [14], in experiment [4], in experiment [5], in [6] and in experiment [13] was inactive. In addition, the outcome in experiment [7], in experiment [8] and in [9] was inactive.
On to `CC(CO)OC(C)CO` (stereo not given) (tested in a mixture with another compound), for which the outcome in experiment [2], in experiment [4], in experiment [5], in [6], in experiment [7] and in [8] was inactive. In addition, the molecule was classed as inactive in [9] and in experiment [12].
As for `C=CCOC(=O)c1ccccc1C(=O)OCC=C`, the outcome in experiment [1], in [3], in experiment [4], in experiment [6], in experiment [13] and in [8] was inactive. Further, the outcome in [9] and in [12] was inactive. The AC50 in [2] is 46.9 µM (active); in experiment [7] it was 46.4 µM (active).
In the case of `CCCCCCCCCCCC(=O)OC`, the result in experiment [2], in experiment [3], in [4], in experiment [5], in [6] and in experiment [13] was inactive. Also, the call in experiment [7], in experiment [8], in experiment [9] and in experiment [12] was inactive.
Consider `Cc1cccc(C)c1O`, for which the call in [1], in experiment [2], in experiment [14], in experiment [4], in [6] and in [13] was inactive. For the same molecule, the result in experiment [7], in [8], in [9], in experiment [11] and in [12] was inactive. Moreover, in experiment [10], the AC50 was 23.4 µM (active).
As to `O=[N+]([O-])C(CO)(CO)CO`, the call in experiment [1], in experiment [2], in experiment [14], in experiment [5], in [6] and in experiment [13] was inactive. Further, the molecule was called inactive in [7], in experiment [9] and in experiment [12].
`CCOC(=O)C(C)(C)Oc1ccc(Cl)cc1`: the molecule was called inactive in experiment [2], in [14], in experiment [3], in [6], in experiment [13] and in experiment [7]. For the same molecule, the outcome in [9] and in experiment [12] was inactive. The results for the AC50 in experiment [5] and in experiment [8] were 69.7 µM (active) and 65.3 µM (active), respectively.
Consider `CC1=C(/C=C/C(C)=C/C=C/C(C)=C/CO)C(C)(C)CCC1`, for which the molecule was classed as inactive in [15], in experiment [2], in experiment [4], in experiment [5], in [6] and in experiment [13]. The result in [7], in experiment [8] and in [9] was inactive. Besides, the AC50 in experiment [10] is 28.6 µM (active); in experiment [11] it was 12 µM (active).
`COc1ccc(C)cc1N`: the molecule was classed as inactive in [1], in experiment [14], in experiment [3], in experiment [4], in experiment [5] and in experiment [6]. Further, the outcome in [13], in experiment [7], in experiment [8], in experiment [11] and in [12] was inactive. Besides, in [10], the AC50 was 1.23 µM (active).

What is called AC50 is the midpoint of the concentration-response curve, whichever way the signal moves.
